According to article PMC8384837, “Expanding the binding specificity for RNA recognition by a PUF domain”:

What was measured:
Assay in all cases: yeast three-hybrid, YBZ-1, SC-Leu-His + 0.5 mM 3-AT, 4 days
Settings in all cases: tags: N-Gal4 AD-HA kept; label: inside an RPR1-promoter hybrid RNA with tandem MS2 sites; ssRNA
[1] = molecular target: PUM1 PUF domain R3-SRR (Homo sapiens, UniProt Q14671 828-1176, C935S;Q939R)
Procedure, shortened: (§1)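 The interaction score is the logarithmic change in variant frequency from input to selection. It uses log2, with a pseudocount of 1 for absent variants, and frequencies came from PCR-amplified, Illumina-sequenced repeat regions. The libraries were Pumilio-1 PUF domains randomized at the three base-contacting residues per repeat, co-expressed with matching RNA elements in strain YBZ-1 (LexA–MS2 coat fusion, HIS3 reporter). Plating lasted four days on SC-Leu (input) or SC-Leu-His + 0.5 mM 3-AT (selection).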

[2] = molecular target: PUM1 PUF domain R5-SMS (Homo sapiens, UniProt Q14671 828-1176, C1007S;R1008M;Q1011S)
Procedure, shortened: as §1

[3] = molecular target: PUM1 PUF domain R5-RFV (Homo sapiens, UniProt Q14671 828-1176, C1007R;R1008F;Q1011V)
Procedure, shortened: as §1

[4] = molecular target: PUM1 PUF domain R7-ASR (Homo sapiens, UniProt Q14671 828-1176, S1079A;N1080S;E1083R)
Procedure, shortened: as §1

[5] = molecular target: PUM1 PUF domain R4-CPV (Homo sapiens, UniProt Q14671 828-1176, N971C;H972P;Q975V)
Procedure, shortened: as §1

[6] = molecular target: PUM1 PUF domain R8-RRA (Homo sapiens, UniProt Q14671 828-1176, N1122R;Y1123R;Q1126A)
Procedure, shortened: as §1

[7] = molecular target: PUM1 PUF domain R8-FYH (Homo sapiens, UniProt Q14671 828-1176, N1122F;Q1126H)
Procedure, shortened: as §1

[8] = molecular target: PUM1 PUF domain R8-RHV (Homo sapiens, UniProt Q14671 828-1176, N1122R;Y1123H;Q1126V)
Procedure, shortened: as §1

[9] = molecular target: PUM1 PUF domain R4-NNA (Homo sapiens, UniProt Q14671 828-1176, H972N;Q975A)
Procedure, shortened: as §1

[10] = molecular target: PUM1 PUF domain R5-KQR (Homo sapiens, UniProt Q14671 828-1176, C1007K;R1008Q;Q1011R)
Procedure, shortened: as §1

[11] = molecular target: T1, PUM1 PUF domain R6-RPG (Homo sapiens, UniProt Q14671 828-1176, N1043R;Y1044P;Q1047G)
T1 sequence: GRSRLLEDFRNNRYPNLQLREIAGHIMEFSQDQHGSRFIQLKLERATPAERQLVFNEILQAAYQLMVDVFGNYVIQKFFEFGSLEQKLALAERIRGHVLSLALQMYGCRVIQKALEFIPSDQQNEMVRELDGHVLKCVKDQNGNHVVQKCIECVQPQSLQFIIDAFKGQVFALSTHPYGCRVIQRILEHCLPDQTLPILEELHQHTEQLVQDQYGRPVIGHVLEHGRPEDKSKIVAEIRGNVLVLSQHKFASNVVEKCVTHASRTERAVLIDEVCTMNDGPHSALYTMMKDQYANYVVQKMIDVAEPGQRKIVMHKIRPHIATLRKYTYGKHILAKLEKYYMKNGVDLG
Procedure, shortened: as §1

[12] = molecular target: PUM1 PUF domain R3-TYF (Homo sapiens, UniProt Q14671 828-1176, C935T;R936Y;Q939F)
Procedure, shortened: as §1

[13] = molecular target: PUM1 PUF domain R5-EYR (Homo sapiens, UniProt Q14671 828-1176, C1007E;R1008Y;Q1011R)
Procedure, shortened: as §1

[14] = molecular target: PUM1 PUF domain R3-MWH (Homo sapiens, UniProt Q14671 828-1176, C935M;R936W;Q939H)
Procedure, shortened: as §1

[15] = molecular target: PUM1 PUF domain R5-NQR (Homo sapiens, UniProt Q14671 828-1176, C1007N;R1008Q;Q1011R)
Procedure, shortened: as §1

[16] = molecular target: PUM1 PUF domain R5-FNL (Homo sapiens, UniProt Q14671 828-1176, C1007F;R1008N;Q1011L)
Procedure, shortened: as §1

[17] = molecular target: PUM1 PUF domain R7-QPK (Homo sapiens, UniProt Q14671 828-1176, S1079Q;N1080P;E1083K)
Procedure, shortened: as §1

[18] = molecular target: PUM1 PUF domain R1-RKQ (Homo sapiens, UniProt Q14671 828-1176, S863R;R864K)
Procedure, shortened: as §1

[19] = molecular target: PUM1 PUF domain R1-RLS (Homo sapiens, UniProt Q14671 828-1176, S863R;R864L;Q867S)
Procedure, shortened: as §1

[20] = molecular target: PUM1 PUF domain R5-HAD (Homo sapiens, UniProt Q14671 828-1176, C1007H;R1008A;Q1011D)
Procedure, shortened: as §1

**Q.** With “GGCUAGAACUAGUGGAUCCCCCGGCGCCCGGCGGCUCGAGCCCGGGUAAGUGUAAUUAGUCUGCAUGCCGCCGGGCGCCAUGCCUGCAGGUCGACUCUAGAAAACAUG” as the sequence, how does the binding signal [1] read?
**A.** The binding signal was 3.98 log2 enrichment (interaction score).

**Q.** “GGCUAGAACUAGUGGAUCCCCCGGCGCCCGGCGGCUCGAGCCCGGGUAAGUGUGAAUAGUCUGCAUGCCGCCGGGCGCCAUGCCUGCAGGUCGACUCUAGAAAACAUG” was tested. Which binding signal [2] did it give?
**A.** Its binding signal is 2.69 log2 enrichment (interaction score).

**Q.** And the binding signal [3]?
**A.** The binding signal was 1.88 log2 enrichment (interaction score).

**Q.** For “GGCUAGAACUAGUGGAUCCCCCGGCGCCCGGCGGCUCGAGCCCGGGUAAGUUUAAAUAGUCUGCAUGCCGCCGGGCGCCAUGCCUGCAGGUCGACUCUAGAAAACAUG”, which binding signal [4] is on record?
**A.** Its binding signal is 2.25 log2 enrichment (interaction score).

**Q.** For “GGCUAGAACUAGUGGAUCCCCCGGCGCCCGGCGGCUCGAGCCCGGGUAAGUGUACAUAGUCUGCAUGCCGCCGGGCGCCAUGCCUGCAGGUCGACUCUAGAAAACAUG”, which binding signal [5] is on record?
**A.** Its binding signal is 1.61 log2 enrichment (interaction score).

**Q.** With “GGCUAGAACUAGUGGAUCCCCCGGCGCCCGGCGGCUCGAGCCCGGGUAAGCGUAAAUAGUCUGCAUGCCGCCGGGCGCCAUGCCUGCAGGUCGACUCUAGAAAACAUG” as the sequence, how does the binding signal [6] read?
**A.** Its binding signal is 3.15 log2 enrichment (interaction score).

**Q.** What about the binding signal [7] of the same sequence?
**A.** The binding signal was 2.85 log2 enrichment (interaction score).

**Q.** And the binding signal [8]?
**A.** Its binding signal is 5.23 log2 enrichment (interaction score).

**Q.** What does the source list for “GGCUAGAACUAGUGGAUCCCCCGGCGCCCGGCGGCUCGAGCCCGGGUAAGUGUAUAUAGUCUGCAUGCCGCCGGGCGCCAUGCCUGCAGGUCGACUCUAGAAAACAUG”?
**A.** binding signal [9]: 4.34 log2 enrichment (interaction score); binding signal [5]: 2.93 log2 enrichment (interaction score)

**Q.** With “GGCUAGAACUAGUGGAUCCCCCGGCGCCCGGCGGCUCGAGCCCGGGUAAGUGUAAAUAGUCUGCAUGCCGCCGGGCGCCAUGCCUGCAGGUCGACUCUAGAAAACAUG” as the sequence, how does the binding signal [6] read?
**A.** The binding signal was 1.42 log2 enrichment (interaction score).

**Q.** And the binding signal [10]?
**A.** Its binding signal is 0.64 log2 enrichment (interaction score).

**Q.** And the binding signal [11]?
**A.** Its binding signal is 3.6 log2 enrichment (interaction score).

**Q.** And the binding signal [8]?
**A.** The binding signal was 3.99 log2 enrichment (interaction score).

**Q.** What about the binding signal [12] of the same sequence?
**A.** Its binding signal is 6.49 log2 enrichment (interaction score).

**Q.** What about the binding signal [3] of the same sequence?
**A.** The binding signal was 2.29 log2 enrichment (interaction score).

**Q.** And the binding signal [9]?
**A.** The binding signal was 2.12 log2 enrichment (interaction score).

**Q.** And the binding signal [13]?
**A.** Its binding signal is 5.2 log2 enrichment (interaction score).

**Q.** And the binding signal [14]?
**A.** Its binding signal is 2.6 log2 enrichment (interaction score).

**Q.** And the binding signal [1]?
**A.** Its binding signal is 0.87 log2 enrichment (interaction score).

**Q.** What about the binding signal [5] of the same sequence?
**A.** The binding signal was 1.1 log2 enrichment (interaction score).

**Q.** With “GGCUAGAACUAGUGGAUCCCCCGGCGCCCGGCGGCUCGAGCCCGGGUAAGUGUUAAUAGUCUGCAUGCCGCCGGGCGCCAUGCCUGCAGGUCGACUCUAGAAAACAUG” as the sequence, how does the binding signal [2] read?
**A.** Its binding signal is 0.83 log2 enrichment (interaction score).

**Q.** And the binding signal [15]?
**A.** Its binding signal is 4.88 log2 enrichment (interaction score).

**Q.** What about the binding signal [16] of the same sequence?
**A.** The binding signal was 3.47 log2 enrichment (interaction score).

**Q.** And the binding signal [3]?
**A.** Its binding signal is 4.04 log2 enrichment (interaction score).

**Q.** For “GGCUAGAACUAGUGGAUCCCCCGGCGCCCGGCGGCUCGAGCCCGGGUAAGUCUAAAUAGUCUGCAUGCCGCCGGGCGCCAUGCCUGCAGGUCGACUCUAGAAAACAUG”, which binding signal [17] is on record?
**A.** The binding signal was 4.87 log2 enrichment (interaction score).

**Q.** Which binding signal [18] does the source give for “GGCUAGAACUAGUGGAUCCCCCGGCGCCCGGCGGCUCGAGCCCGGGUAAGUGUAAAUGGUCUGCAUGCCGCCGGGCGCCAUGCCUGCAGGUCGACUCUAGAAAACAUG” here?
**A.** Its binding signal is 2.35 log2 enrichment (interaction score).

**Q.** How did the binding signal [19] turn out when “GGCUAGAACUAGUGGAUCCCCCGGCGCCCGGCGGCUCGAGCCCGGGUAAGUGUAAAUUGUCUGCAUGCCGCCGGGCGCCAUGCCUGCAGGUCGACUCUAGAAAACAUG” was run?
**A.** Its binding signal is 2.64 log2 enrichment (interaction score).

**Q.** “GGCUAGAACUAGUGGAUCCCCCGGCGCCCGGCGGCUCGAGCCCGGGUAAGUGUAACUAGUCUGCAUGCCGCCGGGCGCCAUGCCUGCAGGUCGACUCUAGAAAACAUG” was tested. Which binding signal [1] did it give?
**A.** The binding signal was 3.34 log2 enrichment (interaction score).

**Q.** How did the binding signal [1] turn out when “GGCUAGAACUAGUGGAUCCCCCGGCGCCCGGCGGCUCGAGCCCGGGUAAGUGUAAGUAGUCUGCAUGCCGCCGGGCGCCAUGCCUGCAGGUCGACUCUAGAAAACAUG” was run?
**A.** Its binding signal is 2.24 log2 enrichment (interaction score).

**Q.** What does the source list for “GGCUAGAACUAGUGGAUCCCCCGGCGCCCGGCGGCUCGAGCCCGGGUAAGUGUCAAUAGUCUGCAUGCCGCCGGGCGCCAUGCCUGCAGGUCGACUCUAGAAAACAUG”?
**A.** binding signal [10]: 2.87 log2 enrichment (interaction score); binding signal [20]: 6.65 log2 enrichment (interaction score); binding signal [15]: 4.31 log2 enrichment (interaction score); binding signal [3]: 5.48 log2 enrichment (interaction score)

**Q.** “GGCUAGAACUAGUGGAUCCCCCGGCGCCCGGCGGCUCGAGCCCGGGUAAGUGUAAAUCGUCUGCAUGCCGCCGGGCGCCAUGCCUGCAGGUCGACUCUAGAAAACAUG” was tested. Which binding signal [19] did it give?
**A.** Its binding signal is 1.22 log2 enrichment (interaction score).
